The values below come from PubChem BioAssay (NCI).

About 83,000 compounds went through this panel and 20% of them were active in at least one assay; those are over-represented in the sample as a whole.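 Compound tested at a single concentration for 48 hours in 96-well plates; a percent growth value below 10 was scored as active.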 The source made the active and inactive calls.

The test system of the assay is NCI-H522 lung. Nature of the assay: NCI-60 one-dose screen, 48 h (100 = growth as untreated, 0 = no growth, -100 = all killed). Particulars: 10 µM unless noted. How it is done:
Growth inhibition of the NCI-H522 human Non-Small Cell Lung tumor cell line is measured as a screen for anti-cancer activity. Cells are grown in 96 well plates and exposed to the test compound for 48 hours. Compounds are tested at a single concentration, which is 10^-5 M for most compounds. The reported endpoint is percent growth (GI% or GIPRCNT), where numbers from 0 - 100% represent growth inhibition, and numbers from -100% - 0 represent cell death. For example, a value of 40 represents 60% growth inhibition. A value of 0 means no net growth occurred over the course of the experiment. A value of -40 indicates 40% of cells at the beginning of the experiment died by the end of the experiment. A value of -100 means all cells are dead at the end of the experiment.
NCI-60 Human Tumor Cell Lines Screen was performed using the standard one-dose NCI protocol, which is described in more detail at https://dtp.cancer.gov/discovery_development/nci-60/default.htm.
Compounds with GIPRCNT values below 10 were considered active. Activity score was based on GIPRCNT using the following formula: […]
Score is 0 for GIPRCNT values of 100 or above, 50 for GIPRCNT values of 0, and 100 for GIPRCNT values of -100.
For the molecule `Cn1c(=O)c2[nH]c(CCCc3nc4c([nH]3)c(=O)n(C)c(=O)n4C)nc2n(C)c1=O`, the growth was 112% (inactive).
In the case of `Nc1c(Cl)cc([N+](=O)[O-])cc1Br`, the growth was 88.1% (inactive).
On to `O=C(Nc1nc2ccc(S(=O)(=O)Nc3ccc(C4(C(F)(F)F)CC4)cc3)cc2[nH]1)c1cnccn1`, for which the growth was 26.9% (inactive).
Consider `COc1cc(-c2nc3sccn3c2-c2ccnc(NCCNS(=O)(=O)c3ccc(F)cc3)n2)ccc1F`, for which the growth is -6.6% (active).
Consider `O=S(=O)(NCCCNc1nccc(-c2c(-c3ccc(F)c(O)c3)nc3sccn23)n1)c1ccc(F)cc1`, for which the growth was -9.08% (active).
For `O=C1Nc2cc(-c3ccncc3)ccc2/C1=C/c1ccc[nH]1`, the growth was 75.2% (inactive).
Under `Clc1cc(Cl)cc(N2N=C(c3cccc(Nc4ccncc4)c3)CC2c2ccc3c(c2)OCO3)c1` (stereo not given) stands -5.89% (active); under `Cc1[nH]n(C(=O)c2ccncc2)c(=O)c1N=Nc1ccc(F)c(Cl)c1`, 103% (inactive).
Regarding `Cc1cc(Nc2cccc(C(F)(F)F)c2)n2c(nc3ccccc32)c1C#N`, the growth was 20.7% (inactive).
Then `COc1ccc(Cn2nc(-c3ccccc3)c3c2CCc2cnoc2-3)cc1`, with 70.3% (inactive).
`O=C1OC(=O)C2C1CC=CC2c1ccccc1` (stereo not given): the growth was 93.6% (inactive).
Then `COc1cc2c(cc1[N+](=O)[O-])-c1ccc([N+](=O)[O-])cc1/C2=N\O`, with 51.2% (inactive); and `COc1cc(CCNc2nc3cc(N)cc(N)c3nc2-c2ccccc2)cc(OC)c1`, with -65.1% (active); and `BrC(Br)(Br)c1cnc2ccccc2n1`, with -61.3% (active).
Under `CCCC1C(C(=O)OCC)=C(N)Oc2cc(O)ccc21` (stereo not given) stands 77.2% (inactive); under `Fc1ccc(C2CC(c3cccc(Nc4ccncc4)c3)=NN2c2ccc(Cl)cc2)cc1` (stereo not given), 83.1% (inactive); under `O=S(=O)(NCCNc1nccc(-c2c(-c3ccc(F)c(O)c3)nc3occn23)n1)c1ccccc1`, 55.2% (inactive).
`COc1ccc(/C=C/C(=O)c2ccc(Nc3ncnc4ccccc34)cc2)cc1OC`: the growth is 92.7% (inactive).
Then `CCCCCCN(C)Cc1ccc(OCCOc2ccc(CN(C)CCCCCC)cc2)cc1`, with 35.3% (inactive).
As for `CC1(c2ccccc2)NC(=O)N(CC(=O)Nc2cccc(I)c2)C1=O` (stereo not given), the growth was 67.5% (inactive).
`O=c1nc2n(nc1/C=C/c1ccco1)CC(c1ccc(Cl)cc1)=NN2`: the growth was 79.4% (inactive).
`CC(C)(C)CC(C)(C)Nc1c(-c2ccc3c(c2)OCO3)nc2cnccn12`: the growth is 74.1% (inactive).
For `O=C(CN1CCOCC1)Nc1ccc2ncnc(Nc3ccc(Oc4cccc(C(F)(F)F)c4)c(Cl)c3)c2c1`, the growth was 26% (inactive).
Regarding `COc1ccc(C(=O)c2cc3c(N)c(C(=O)Nc4ccc(Cl)cc4)sc3nc2C)cc1`, the growth is 43.8% (inactive).
As for `COc1ccc(Cl)cc1NC(=O)c1c(NC(=O)C(F)(F)C(F)(F)F)sc2c1CCCCC2`, the growth is -0.0876% (active).
Under `COc1cc(NCCN(CC(C)C)C2CCCC2)c2ncccc2c1` stands 78.1% (inactive).
As for `COc1cc(-c2nc3occn3c2-c2ccnc(NCCNS(=O)(=O)c3ccc(Cl)cc3)n2)ccc1F`, the growth is 66.4% (inactive).
On to `CC(C)[N+](C)(CCOC(COc1ccccc1)COc1ccccc1)C(C)C`, for which the growth is 68% (inactive).
On to `Cc1ccccc1C(c1ccccc1)c1ccccc1C`, for which the growth is 77.1% (inactive).
As for `CC1(C)[C@H](O)CC[C@]2(C)[C@@H]1CC[C@@]13C[C@@H](CC[C@H]12)[C@@](O)(CO)C3`, the growth is 92.1% (inactive).
Take `O=C(CN1CCOCC1)Nc1ccc2ncnc(Nc3ccc(Oc4cccc(F)c4)c(Cl)c3)c2c1`: the growth was 20.7% (inactive).
Regarding `O=C(N/N=C/c1cccc(O)c1)c1ccccc1Nc1cccc(C(F)(F)F)c1`, the growth is 90.3% (inactive).
Take `N#Cc1c(Nc2ccccc2)nn2cc(-c3nc4ccccc4s3)c(N)nc12`: the growth was 72.8% (inactive).
Take `CCCCCCNC(=O)Oc1ccc(/C(=C(/CC)Cc2ccccc2)c2ccc(OCCN(CC)CC)cc2)cc1`: the growth was 74.5% (inactive).
With `COc1cccc2c1C(=O)c1c(O)c3c(c(O)c1C2=O)C[C@@](O)(C(=O)CO)C[C@@H]3O[C@H]1C[C@H](N)[C@@H](O)[C@H](C)O1`, the growth was -55.2% (active).
With `COc1c(Cl)cc(Cl)c2ccc(C=C3C(=O)N(C)C(=O)N(C)C3=O)nc12`, the growth is 92.2% (inactive).
Consider `Cn1ncc2c(Nc3ccccc3Cl)nc(Cl)nc21`, for which the growth was 40.5% (inactive).
Turning to `CN(C)c1ccc(-c2c(C#N)c(N)n3nc(N)c(C#N)c3c2C#N)cc1`, the growth is 82.7% (inactive).
Take `CC(C)(C#N)N1CCN(c2ccccc2Cl)CC1`: the growth was 90.9% (inactive).
As for `O=C(N/N=C/c1ccc(F)cc1)c1ccccc1Nc1cccc(C(F)(F)F)c1`, the growth was 92.8% (inactive).
